Entries with a potency or affinity are not part of this list. Calls of active or inactive are those of the source.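 Rule for the calls: active = viability loss with a fitted half-maximal dose at or below twice the top valid dose, in every repeat test; inconclusive = repeat tests disagree, or a flat partial loss, or a poor fit; inactive = all tests inactive, including signal rising instead of falling.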
Test: cytotoxicity in melanoma parental cells – cell-based, CellTiter-Glo, dry powder, set 6, MITF inhibitor project, dose response (AID 624429)
Settings: SK-MEL-5 viability, ATP luminescence (CellTiter-Glo), 24 h; series mostly up to 35 µM

NC1=C(NS(=O)(=O)c2ccc(Br)s2)C(=O)c2ccccc2C1=O
outcome: inactive
